Results filed as inconclusive are left out. The source made the active and inactive calls. Calls come from the whole dose curve; as a rule, active = well fitted inhibition curve with a large enough effect; inconclusive = small, poorly fitted or top-dose-only effect; inactive = flat fitted curve, though single readings scatter.
Legend:
Experiment in all cases: qHTS profiling for inhibitors of Plasmodium falciparum proliferation (AID 504749); note: nearly all actives have a fitted effect of over 60% in size
[1] = test system: 3D7; details: P. falciparum in erythrocytes, SYBR Green DNA, 72 h; series mostly up to 12.8 µM
Method in brief: (§1)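 SYBR Green fluorescence of parasite DNA, read after lysis and overnight dark incubation, measured growth over 72 h in erythrocyte culture at 0.3% parasitemia and 2.5% hematocrit. Data normalised to DMSO and 0.29 uM artemisinin, with plate-drift correction.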

[2] = test system: AA1029; details: P. falciparum in erythrocytes, SYBR Green DNA, 72 h; series mostly up to 12.8 µM
Method in brief: as §1

[3] = test system: AS120; details: P. falciparum in erythrocytes, SYBR Green DNA, 72 h; series mostly up to 28.7 µM
Method in brief: as §1

[4] = test system: C2A; details: P. falciparum in erythrocytes, SYBR Green DNA, 72 h; series mostly up to 12.8 µM
Method in brief: as §1

[5] = test system: CP185; details: P. falciparum in erythrocytes, SYBR Green DNA, 72 h; series mostly up to 12.8 µM
Method in brief: as §1

[6] = test system: CP201; details: P. falciparum in erythrocytes, SYBR Green DNA, 72 h; series mostly up to 12.8 µM
Method in brief: as §1

[7] = test system: CP250; details: P. falciparum in erythrocytes, SYBR Green DNA, 72 h; series mostly up to 12.8 µM
Method in brief: as §1

[8] = test system: CP252; details: P. falciparum in erythrocytes, SYBR Green DNA, 72 h; series mostly up to 12.8 µM
Method in brief: as §1

[9] = test system: CP256; details: P. falciparum in erythrocytes, SYBR Green DNA, 72 h; series mostly up to 12.8 µM
Method in brief: as §1

[10] = test system: CP265; details: P. falciparum in erythrocytes, SYBR Green DNA, 72 h; series mostly up to 12.8 µM
Method in brief: as §1

[11] = test system: CP268; details: P. falciparum in erythrocytes, SYBR Green DNA, 72 h; series mostly up to 12.8 µM
Method in brief: as §1

[12] = test system: CP286; details: P. falciparum in erythrocytes, SYBR Green DNA, 72 h; series mostly up to 12.8 µM
Method in brief: as §1

[13] = test system: CP291; details: P. falciparum in erythrocytes, SYBR Green DNA, 72 h; series mostly up to 12.8 µM
Method in brief: as §1

[14] = test system: CP305; details: P. falciparum in erythrocytes, SYBR Green DNA, 72 h; series mostly up to 12.8 µM
Method in brief: as §1

[15] = test system: CP329; details: P. falciparum in erythrocytes, SYBR Green DNA, 72 h; series mostly up to 12.8 µM
Method in brief: as §1

[16] = test system: CP335; details: P. falciparum in erythrocytes, SYBR Green DNA, 72 h; series mostly up to 12.8 µM
Method in brief: as §1

[17] = test system: SC27B; details: P. falciparum in erythrocytes, SYBR Green DNA, 72 h; series mostly up to 12.8 µM
Method in brief: as §1

[18] = test system: TAB109; details: P. falciparum in erythrocytes, SYBR Green DNA, 72 h; series mostly up to 12.8 µM
Method in brief: as §1

[19] = test system: TAB113; details: P. falciparum in erythrocytes, SYBR Green DNA, 72 h; series mostly up to 12.8 µM
Method in brief: as §1

[20] = test system: TAB165; details: P. falciparum in erythrocytes, SYBR Green DNA, 72 h; series mostly up to 12.8 µM
Method in brief: as §1

Measured: Potency

Cn1c(=O)c2c(ncn2C[C@@H](O)CO)n(C)c1=O
inactive: all assays above

CO/N=C(/C(=O)NC1C(=O)N2C(C(=O)O)=C(CSc3nc(=O)c(O)nn3C)CSC12)c1csc(N)n1 (stereo not drawn)
inactive: all assays above

COc1ccc(C[C@@H]2c3cc(OC)c(OC)cc3CC[N@+]2(C)CCC(=O)OCCCCCOC(=O)CC[N@@+]2(C)CCc3cc(OC)c(OC)cc3[C@H]2Cc2ccc(OC)c(OC)c2)cc1OC
inactive: all assays above

CN(C)[C@H]1C(=O)C(C(=O)NCN2CCCC2)=C(O)[C@]2(O)C(=O)C3=C(O)c4c(O)cccc4[C@@](C)(O)[C@H]3C[C@@H]12
inactive: all assays above

CC[C@H](NC(C)C)[C@H](O)c1ccc(O)c(O)c1
not listed: [1] | [7]
inactive: all other assays above

CCN[C@@H]1C[C@H](C)S(=O)(=O)c2sc(S(N)(=O)=O)cc21
inactive: all assays above

O=c1[nH]c(=O)n([C@@H]2C[C@H](O)[C@H](CO)O2)cc1I
inactive: all assays above

C[C@@H](C(=O)O)c1ccc(C(=O)c2cccs2)cc1
inactive: all assays above

O=c1[nH]cnc2c1ncn2C1OC(CO)C(O)C1O (stereo not drawn)
inactive: all assays above

CC(=O)N(CC(O)CN(C(C)=O)c1c(I)c(C(=O)NC[C@@H](O)CO)c(I)c(C(=O)NC[C@@H](O)CO)c1I)c1c(I)c(C(=O)NC[C@@H](O)CO)c(I)c(C(=O)NC[C@@H](O)CO)c1I
inactive: all assays above

CN[C@@H](CC(C)C)C(=O)N[C@@H]1C(=O)N[C@H](CC(N)=O)C(=O)N[C@@H]2C(=O)N[C@H]3C(=O)N[C@H](C(=O)N[C@H](C(=O)O)c4cc(O)cc(O)c4-c4cc3ccc4O)[C@H](O)c3ccc(c(Cl)c3)Oc3cc2cc(c3O[C@H]2O[C@@H](CO)[C@@H](O)[C@@H](O)[C@@H]2O[C@@H]2C[C@](C)(N)[C@H](O)[C@H](C)O2)Oc2ccc(cc2Cl)[C@@H]1O
inactive: all assays above

O=C(O)/C=C\c1ccc(Cn2ccnc2)cc1
inactive: all assays above

CCCN[C@@H](C)C(=O)Nc1c(C)csc1C(=O)OC
inactive: all assays above

NS(=O)(=O)c1cc([C@@]2(O)NC(=O)c3ccccc32)ccc1Cl
inactive: all assays above

CC1(C)Oc2ccc(C#N)cc2[C@H](N2CCCC2=O)[C@H]1O
inactive: all assays above

C[N+]1(C)CCC[C@@H](OC(=O)C(O)(c2ccccc2)c2ccccc2)C1
inactive: all assays above

C/C=C\C(=O)N(CC)c1ccccc1C
inactive: all assays above

CC(=O)Nc1c(I)c(C(=O)N[C@H]2[C@@H](O)[C@H](O)[C@H](CO)O[C@@H]2O)c(I)c(N(C)C(C)=O)c1I
inactive: all assays above

CC1(C)S[C@@H]2[C@H](NC(=O)[C@H](C(=O)O)c3ccsc3)C(=O)N2[C@H]1C(=O)O
inactive: all assays above
